Assay outcomes deposited in PubChem by Johns Hopkins Ion Channel Center.
CHT inh = inhibits the human high affinity choline transporter | Q9GZV3 | CHT-expressing cells, membrane potential dye, choline response; active compounds read low | B-score at 10 µM | 310,000 tested, 0.86% active | AID 488975;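 active = B-score over 3 SD under the library average, and starting fluorescence ratio not unusually high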;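 note: choline stimulus applied at its EC90 after an EC20 pre-addition; B-score computed on integrated fluorescence ratio after choline addition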
TMEM16A act = mouse TMEM16A channel activation, primary screen; Q8BHY3; HEK293 TMEM16A/YFP-H148Q/I152L, iodide quench fluorescence; active compounds read low; B-score at 10 µM; 340,000 tested, 0.3% active;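 active = fluorescence-ratio B-score plate-corrected deviation score at least 3 library SD below zero, with starting fluorescence score within 5 deviations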;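 note: channel opened by trigger with iodide after compound preincubation; score built on the fluorescence ratio of max minus min over baseline; more negative score means more quench and so TMEM16A activation or potentiation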
ANO1 block = inhibitors of mouse TMEM16A calcium-activated chloride channel; 310,000 tested, 1.2% active; normalized B-score (activity score, 25-100; higher = stronger inhibition) at 10 µM; Q8BHY3; HEK293 TMEM16A/YFP iodide influx fluorescence, ionomycin; AID 588511;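 active = ratio plate-corrected score three or more library SD toward inhibition, starting fluorescence score within five deviations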;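 note: score derived from kinetic fluorescence span divided by baseline fluorescence per well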
CHT allo act = allosteric activators of human choline transporter CHT | Q9GZV3 | CHT-expressing cells, membrane potential dye, choline EC20; active compounds read high; LV-AA mutant CHT in HEK293 cells | B-score at 10 µM | 310,000 tested, 0.49% active | AID 488977;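 active = initial fluorescence not abnormally high and integrated response B-score, plate-corrected, over 3 SD above library mean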
TMEM16A reconf = reconfirmed blocker of mouse TMEM16A calcium-activated chloride channel. inhibition, % at 10 µM. shares compounds with ANO1 block. HEK293 TMEM16A/YFP-H148Q, iodide quench fluorescence; ionomycin added to raise cell calcium. 2,300 tested, 39% active;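 active = mean duplicate percent inhibition, scaled so buffer wells are 0 and the reference blocker 100, over three buffer SD above buffer mean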
HEK293 Ca mobil = calcium mobilization counter-screen hit for TMEM16A inhibitor series; shares compounds with ANO1 block; TMEM16A/YFP HEK293, Fluo4 calcium mobilization; calcium response (% of ionomycin), % at 10 µM; 2,300 tested, 2% active; AID 652231;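 active = duplicate-averaged calcium signal over 20% of the ionomycin maximum, relative to buffer baseline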;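 note: each well's signal is peak minus trough fluorescence divided by its pre-addition baseline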
YFP-HEK293 quench = acts in parental YFP-HEK293 cells lacking TMEM16A, counter-screen. 2,300 tested, under 10 active. iodide YFP quench, ionomycin. shares compounds with ANO1 block. YFP ratio F(max-min)/F0 at 10 µM;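 active = yellow fluorescent protein signal ratio exceeding the buffer control mean by over 5 SD of those controls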;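 note: ratio is mean of duplicate wells from kinetic YFP trace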
ClC-1 inh = rat ClC-1 inhibition, TMEM16A specificity screen | shares compounds with ANO1 block | CHO ClC-1-YFP, iodide influx fluorescence quench; iodide control reads 0, buffer control 100 | ratio percent, % at 10 µM | 2,300 tested, under 10 active | AID 652236;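 active = duplicate-mean ratio percent above the mean of iodide-only control wells, which defines zero, plus 5 of their SD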;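 note: higher percent means stronger block of ClC-1 iodide influx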
Target sequence (P35524 whole entry, looked up): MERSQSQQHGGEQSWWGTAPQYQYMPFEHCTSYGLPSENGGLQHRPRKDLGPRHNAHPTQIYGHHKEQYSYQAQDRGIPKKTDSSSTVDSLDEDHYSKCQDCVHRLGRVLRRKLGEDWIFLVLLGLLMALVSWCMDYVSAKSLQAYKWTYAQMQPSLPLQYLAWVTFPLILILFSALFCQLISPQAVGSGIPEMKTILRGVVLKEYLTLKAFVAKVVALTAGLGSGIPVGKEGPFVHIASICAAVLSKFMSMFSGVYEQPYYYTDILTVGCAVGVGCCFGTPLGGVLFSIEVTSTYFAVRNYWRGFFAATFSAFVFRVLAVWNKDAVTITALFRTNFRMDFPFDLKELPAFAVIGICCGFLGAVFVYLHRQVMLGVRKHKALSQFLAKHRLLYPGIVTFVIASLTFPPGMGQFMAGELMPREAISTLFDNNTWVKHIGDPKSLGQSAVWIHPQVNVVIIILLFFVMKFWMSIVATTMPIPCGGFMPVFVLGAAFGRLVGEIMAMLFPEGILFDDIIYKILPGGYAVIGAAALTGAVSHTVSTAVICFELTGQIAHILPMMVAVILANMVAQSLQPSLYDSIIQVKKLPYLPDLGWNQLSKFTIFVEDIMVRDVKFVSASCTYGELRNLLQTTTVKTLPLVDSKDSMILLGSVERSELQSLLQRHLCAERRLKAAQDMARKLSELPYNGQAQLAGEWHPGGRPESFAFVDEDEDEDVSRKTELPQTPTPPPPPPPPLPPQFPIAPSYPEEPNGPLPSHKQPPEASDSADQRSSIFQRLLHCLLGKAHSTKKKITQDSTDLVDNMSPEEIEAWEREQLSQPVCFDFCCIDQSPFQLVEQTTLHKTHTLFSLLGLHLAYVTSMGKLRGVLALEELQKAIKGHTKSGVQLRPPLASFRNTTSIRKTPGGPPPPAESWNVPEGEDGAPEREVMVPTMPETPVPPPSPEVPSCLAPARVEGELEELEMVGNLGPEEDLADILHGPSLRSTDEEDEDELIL
Of the large screens only hits and unclear results are named; the others gave an inactive call (follow-up assays come after a bar, where shown). In the library only some 2.4% were active in any assay of this set; here they are far more common.

CCCCn1c(SCC(=O)c2ccc(O)c(O)c2)nc2ccsc2c1=O	ANO1 block 100 | TMEM16A reconf 49% | HEK293 Ca mobil inactive | YFP-HEK293 quench inactive | ClC-1 inh inactive
O=S(=O)(Nc1ccccc1O)c1ccc(-c2ccccc2)cc1	ANO1 block 100 | TMEM16A reconf 58% | HEK293 Ca mobil inactive | YFP-HEK293 quench inactive | ClC-1 inh inactive
O=C(c1cc2ccccn2n1)N1CCN(c2ccccn2)CC1	none
COc1ccc(C(=O)Nc2ccccc2C(=O)NCCN2CCOCC2)cc1OC	none
CN(C)c1ccnc(SCc2ccccc2Cl)c1C#N	ANO1 block 25 | TMEM16A reconf inactive | HEK293 Ca mobil inactive | YFP-HEK293 quench inactive | ClC-1 inh inactive
COc1ccc(OC)c(C2CC(=O)C(C)C(c3cc(OC)ccc3OC)N2)c1 (stereo unspecified)	none
COc1cc(OC)c(NC(=S)Nc2cc(Cl)cc(Cl)c2)cc1Cl	ANO1 block 100 | TMEM16A reconf 18% | HEK293 Ca mobil inactive | YFP-HEK293 quench inactive | ClC-1 inh inactive
Cc1ccc(-c2nn3c(C)nnc3s2)cc1N	ANO1 block 100 | TMEM16A reconf inactive | HEK293 Ca mobil inactive | YFP-HEK293 quench inactive | ClC-1 inh inactive
Cc1cc(C(F)(F)F)c(C#N)c(N2CCOCC2)n1	ANO1 block 100 | TMEM16A reconf inactive | HEK293 Ca mobil inactive | YFP-HEK293 quench inactive | ClC-1 inh inactive
COc1ccc(N2CCN(C(=O)CSc3nnc4nc(C)cc(C)n34)CC2)cc1	ANO1 block 25 | TMEM16A reconf inactive | HEK293 Ca mobil inactive | YFP-HEK293 quench inactive | ClC-1 inh inactive
CCc1ccc(CN2CCC(Oc3ccc(C(=O)NCc4ccccn4)cc3)CC2)o1	none
CC1CC(C)CN(C(=O)CCNC(=O)c2ccccc2Cl)C1 (stereo unspecified)	none
Cc1cccc2c1-c1sc(C(=O)Nc3nccs3)cc1CO2	none
CCCOC(=O)c1ccc(NC(=O)c2cnccn2)cc1	none
Cc1c(-n2cccc2C=O)cccc1[N+](=O)[O-]	none
O=S(=O)(NCC(c1ccco1)N1CCc2ccccc2C1)c1ccc(F)cc1 (stereo unspecified)	ANO1 block 25 | TMEM16A reconf 36% | HEK293 Ca mobil inactive | YFP-HEK293 quench inactive | ClC-1 inh inactive
Cc1nnc(SCC(=O)NC2CCCCC2)n(N)c1=O	none
O=C(c1ccco1)N1CCN(c2nc3ccccc3c(=O)n2-c2ccccc2)CC1	none
Cc1cccc(N2N=C(C(=O)N3Cc4ccccc4CC3C(N)=O)CCC2=O)c1 (stereo unspecified)	none (no result: CHT inh, ANO1 block, CHT allo act)
COC(=O)Cn1c(=O)c2c(nc3n2CCCN3CCc2ccc(OC)c(OC)c2)n(C)c1=O	none (no result: TMEM16A act)
Clc1ccccc1CSC1=NCCCN1	ANO1 block 100 | TMEM16A reconf inactive | HEK293 Ca mobil inactive | YFP-HEK293 quench inactive | ClC-1 inh inactive
CC(=O)c1ccc(NC(=O)Nc2cccc(Cl)c2)cc1	ANO1 block 25 | TMEM16A reconf 54% | HEK293 Ca mobil inactive | YFP-HEK293 quench inactive | ClC-1 inh inactive
Cc1ccc(S(=O)(=O)N2CCN(c3ncnc4sccc34)CC2)cc1	ANO1 block 25 | TMEM16A reconf 17% | HEK293 Ca mobil inactive | YFP-HEK293 quench inactive | ClC-1 inh inactive
CCc1ccc(CN2CCN(C(=O)c3cccc(OC)c3OC)CC2)cc1	ANO1 block 25 | TMEM16A reconf inactive | HEK293 Ca mobil inactive | YFP-HEK293 quench inactive | ClC-1 inh inactive
